# Assay results from PubChem BioAssay (EPA / NIEHS).
# Records with an inconclusive call do not appear. Active and inactive are the calls of the source. Rule for the calls: active = hit-call score of the fitted dose curve at least 0.9, where 1 is the maximum; inconclusive = response in the unintended direction; inactive = score below 0.9.
# Assay: Tanguay_ZF_120hpf_BRAI_legacy: (Legacy) Oregon State University Tanguay Lab 120 Hour Post-fertilization zebrafish Assay for Brain Malformation (AID 2283641)
# Procedure: Tanguay_ZF_120hpf_legacy is a whole embryo, multiplexed endpoint assay using zebrafish larvae exposed for 120 hours post fertilization on a 96-well plate.Tanguay_ZF_120hpf_BRAI_legacy is one of one assay component(s) measured or calculated from the Tanguay_ZF_120hpf_legacy assay. It is designed to make measurements of zebrafish development as detected with brightfield microscopy of developing zebrafish embryos.Data from the assay component Tanguay_ZF_120hpf_BRAI_legacy was analyzed into 1 assay endpoints. This assay endpoint, Tanguay_ZF_120hpf_BRAI_legacy, was analyzed in the positive analysis fitting direction relative to DMSO as the negative control and baseline of activity. Using a type of morphology reporter, gain-of-signal activity can be used to understand changes in developmentals as they relate to the whole embryo. To generalize the intended target to other relatable targets, this assay endpoint is annotated to the zebrafish development intended target family, where the subfamily is brain morphogenesis.
# Zebrafish husbandry: Tropical 5D wild-type adult zebrafish were housed in at an approximate density of 1000 per 100 gallon tank at the Sinnhuber Aquatic Research Laboratory, Oregon State University, Corvallis, OR. Each tank was kept at standard laboratory conditions of 28C on a 14-h light/10-h dark photoperiod in fish water consisting of reverse osmosis water supplemented with a commercially available salt (Instant Ocean). Spawning funnels were placed into the tanks the night prior, and embryos were collected and staged. […] Ten microliters of each row of dilution plate 2 was added to 2 exposure plates. The final DMSO concentration used was 0.64% (vol/vol). Thirty-two embryos were also exposed to 5uM trimethyltin chloride (positive control). Plates were sealed to prevent evaporation and foil covered to reduce light exposure and kept in a 28C incubator. Embryos were statically exposed until 120 hpf. At 24 hpf, embryos were assessed for photomotor response using a custom photomotor response analysis tool (PRAT) and for developmental toxicity endpoints (MO24: mortality at 24 hpf, DP: developmental progression, SM: spontaneous movement, and NC: notochord distortion). At 120 hpf, locomotor activity was measured using Viewpoint Zebralab and assessed for 18 endpoints. Zebrafish acquisition and analysis program (ZAAP), a custom program designed to inventory, acquire, and manage zebrafish data, was used to collect developmental endpoints as either present or absent (i.e., binary responses were recorded). If mortality occurred for an embryo (at either 24 or 120 hpf), the non-mortality endpoints were not measured.
SMILES,outcome,AC50
[As]#[In],inactive,
c1ccc(C2CO2)cc1 (stereo not given),inactive,
O=C(Nc1ccccc1)c1ccccc1I,inactive,
ClC1=C(Cl)C2(Cl)C3C(Cl)C=CC3C1(Cl)C2(Cl)Cl (stereo not given),inactive,
CC(C)(O)c1cnn2c(-c3ccc(F)c(-c4c(F)cccc4C#N)c3)cnc2n1,inactive,
O=C(N[C@H](c1ccccc1)[C@@H]1CN2CCC1CC2)c1c(Cl)ccc(C(F)(F)F)c1Cl,inactive,
CCCCOC(=O)c1ccccc1C(=O)OCc1ccccc1,inactive,
COc1cc(C=O)cc2c1[C@H](COC(N)=O)[C@]1(OC(C)=O)ON2C[C@H]2[C@@H]1N2C(C)=O,inactive,
O=[N+]([O-])C(Br)(CO)CO,inactive,
OCCCBr,inactive,
CCN(CC)N=O,inactive,
O=[N+]([O-])c1ccc(Oc2ccc(Cl)cc2Cl)cc1,inactive,
CCCCCCCCOC(=O)c1ccc(C(=O)OCCCCCCCC)c(C(=O)OCCCCCCCC)c1,inactive,
Nc1ccc(Cl)cc1N,inactive,
Oc1ccc2ccc3cccc4ccc1c2c34,,46.1 µM (active)
CC(C)COC(=O)c1ccccc1C(=O)OCC(C)C,inactive,
N#CC(Br)(Br)C(N)=O,inactive,
Cc1cccc(N)c1N,inactive,
N#CC(Br)Br,inactive,
O=Cc1ccco1,inactive,

SMILES,outcome,AC50
CCOc1cccc(C2(N3CCN(c4ccccc4)CC3)CCC(C)CC2)c1 (stereo not given),inactive,
COP(=S)(OC)SCN1C(=O)c2ccccc2C1=O,inactive,
Cc1cc(N=Nc2ccccc2C)ccc1N,inactive,
ClC1=C(Cl)[C@]2(Cl)[C@H]3[C@H]([C@@H]4C=C[C@H]3C4)[C@@]1(Cl)C2(Cl)Cl,inactive,
Cc1ccc(N)cc1,inactive,
C[C@]12C=CC3=C4CCC(=O)C=C4CC[C@H]3[C@@H]1CC[C@@H]2O,,27.1 µM (active)
CCCCCCCCCCCCCN1CC(C)OC(C)C1 (stereo not given),inactive,
CCC(C)c1ccc(O)cc1 (stereo not given),inactive,
CCC[CH2][Sn]([Cl])([CH2]CCC)[CH2]CCC,inactive,
c1ccc(N=Nc2ccccc2)cc1,inactive,
Cn1cc(-c2ccccc2)c(=O)c(-c2cccc(C(F)(F)F)c2)c1,inactive,
Brc1ccc(Oc2ccccc2)cc1,inactive,
Nc1ccc(Oc2ccc(N)cc2)cc1,inactive,
CC(C)(C)C(O)(CCc1ccc(Cl)cc1)Cn1cncn1 (stereo not given),inactive,
C1=Cc2cccc3cccc1c23,inactive,
COC(=O)Nc1nc2ccccc2[nH]1,inactive,
Clc1ccc(Cl)c(Cl)c1,inactive,
Cc1ccc(N=C=O)cc1N=C=O,inactive,
C=CCc1ccc2c(c1)OCO2,inactive,
CS(=O)(=O)NC(=O)c1cc(Oc2ccc(C(F)(F)F)cc2Cl)ccc1[N+](=O)[O-],inactive,
